# Measured values from PubChem BioAssay (NCI).
# About 79,000 compounds went through this panel and 15% of them were active in at least one assay; those are over-represented in the sample as a whole. Values without a mark were called inactive. The source made the active and inactive calls. Cut-off read from the data, not from the text of the source: active = growth inhibition above about 70%; inactive = the rest.
# Tests used:
# [1] = NCI Yeast Anticancer Drug Screen. Data for the rad50 strain (AID 155);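 note: 0% = growth of vehicle-only cultures of the same strain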; conditions: S. cerevisiae rad50 strain growth inhibition, active compounds read high
# Procedure, shortened: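 Readout: growth inhibition relative to vehicle-treated cultures. Compound exposure was carried out in a genetically defined yeast strain deficient in DNA damage repair.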
# [2] = NCI Yeast Anticancer Drug Screen. Data for the mec2-1 strain (AID 157); conditions: S. cerevisiae mec2-1 strain, active compounds read high
# Procedure, shortened: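 Test agents were screened against the mec2-1 yeast strain, with defined DNA repair or cell cycle alteration. Growth was scored as inhibition against vehicle-only controls.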
# [3] = NCI Yeast Anticancer Drug Screen. Data for the sgs1 mgt1 strain (AID 161);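 note: 0% = growth of cultures given vehicle only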; conditions: S. cerevisiae sgs1 mgt1 strain, active compounds read high
# Procedure, shortened: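 Mutant yeast exposed to compound; growth scored against vehicle-only wells.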
# [4] = NCI Yeast Anticancer Drug Screen. Data for the cln2 rad14 strain (AID 165);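 note: 0% = growth equal to vehicle treated cultures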; conditions: S. cerevisiae cln2 rad14 strain, active compounds read high
# Procedure, shortened: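 Growth of compound-exposed yeast (cln2 rad14 genotype) measured and expressed as inhibition relative to vehicle.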
# [5] = NCI Yeast Anticancer Drug Screen. Data for the bub3 strain (AID 167); conditions: S. cerevisiae bub3 mutant strain, active compounds read high
# Procedure, shortened: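 Readout: yeast growth inhibition, expressed relative to vehicle-only wells. The test organism is a mutant strain from a panel with lesions in DNA repair or checkpoint genes.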
# [6] = NCI Yeast Anticancer Drug Screen. Data for the mlh1 rad18 strain (AID 175); conditions: S. cerevisiae mlh1 rad18 strain growth inhibition, active compounds read high
# Procedure, shortened: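 In this whole-cell yeast screen, a strain with altered DNA damage repair is challenged with compound, and its growth is measured against matched vehicle-treated controls.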
# [7] = at 5.0 µM (retest, dose inferred, filed as 0.5)
# [8] = at 50.0 µM (retest, dose inferred, filed as 5.0)
Compound,"growth inhibition [1, 7]","growth inhibition [1, 8]",growth inhibition ([1]; at 50.0 µM),"growth inhibition [2, 7] [%]","growth inhibition [2, 8]",growth inhibition ([2]; at 50.0 µM),"growth inhibition [3, 7]","growth inhibition [3, 8]",growth inhibition ([3]; at 50.0 µM),"growth inhibition [4, 7] [%]","growth inhibition [4, 8]",growth inhibition ([4]; at 50.0 µM),"growth inhibition [5, 7]","growth inhibition [5, 8]",growth inhibition ([5]; at 50.0 µM),"growth inhibition [6, 7]","growth inhibition [6, 8]",growth inhibition ([6]; at 50.0 µM)
Cc1cc(-c2ccc(N=Nc3cc(S(=O)(=O)O)c4ccccc4c3N)c(C)c2)ccc1N=Nc1cc(S(=O)(=O)O)c2ccccc2c1N,19%,82% (active),64.6%,16,60%,52.1%,29%,69%,66.8%,31,48%,30.6%,26%,73% (active),73.7% (active),32%,86% (active),71% (active)
O=[N+]([O-])c1ccc(O)c(C2CCCCC2)c1,72% (active),98% (active),99.5% (active),67,99% (active),99.2% (active),62%,99% (active),99.7% (active),64,99% (active),99.5% (active),79% (active),98% (active),100% (active),87% (active),99% (active),99% (active)
OC1OCC(OCc2ccccc2)C(OCc2ccccc2)C1OCc1ccccc1 (stereo not given),-4%,61%,97.4% (active),-25,59%,96.9% (active),-3%,68%,96.7% (active),-3,59%,81.5% (active),-5%,51%,97.7% (active),10%,86% (active),98.5% (active)
C[C@]12C[C@@H](c3ccccc3)Nc3ccccc3N1C(c1ccccc1)=NO2,-4%,68%,61%,10,74% (active),74.8% (active),-13%,70% (active),81% (active),5,55%,37.2%,-7%,81% (active),62%,-19%,75% (active),73.5% (active)
O=C(c1ccc(OCC(O)CN2CCN(c3ccccc3)CC2)cc1)c1cc2ccccc2c2ccccc12 (stereo not given),13%,85% (active),61%,12,78% (active),82.8% (active),17%,49%,44.6%,3,80% (active),91.5% (active),10%,91% (active),89.3% (active),9%,87% (active),96.2% (active)
O=C(O)c1ccccc1C(=O)c1ccc2c(c1)Cc1ccccc1-2,-5%,9%,68.6%,-3,4%,41.3%,-4%,7%,44.9%,-28,31%,74.8% (active),4%,5%,42.8%,3%,26%,76% (active)
O/N=C(/Cc1ccccc1)c1ccc2c(c1)OCO2,-4%,6%,-9.8%,-14,-11%,4.9%,-18%,3%,-2.4%,-6,17%,8.6%,6%,29%,15.1%,-19%,10%,2.95%
O=c1c(-c2ccccc2)coc2cc(O)ccc12,-14%,8%,60.6%,5,23%,36.9%,-6%,16%,63.3%,-12,-12%,18.1%,-25%,34%,75.8% (active),-3%,12%,4.9%
Nc1c(-c2ccc(C3=NCCN3)cc2)[nH]c2cc(C3=NCCN3)ccc12,2%,89% (active),32.3%,1,89% (active),-29%,14%,92% (active),69.9%,13,83% (active),49.5%,22%,94% (active),74.1% (active),3%,90% (active),-46.2%
CCc1cccc(C(C)C)c1N1C(=O)C(=O)C(c2nc3ccccc3s2)C(=O)C1=O,65%,65%,85.2% (active),23,23%,87.3% (active),71% (active),71% (active),83.8% (active),51,51%,85% (active),34%,34%,86% (active),36%,36%,88.2% (active)
Nc1ccc(C(=O)/C=C/c2ccccn2)cc1,3%,45%,8.2%,-6,64%,31.4%,1%,60%,17.8%,9,38%,17.6%,-1%,79% (active),66.8%,6%,82% (active),27.9%
COc1ccc2c(c1)C(=O)/C(=C/c1ccc([N+](=O)[O-])o1)CO2,15%,99% (active),97.2% (active),10,100% (active),38.2%,33%,100% (active),98.1% (active),15,99% (active),57.1%,15%,99% (active),89.8% (active),78% (active),99% (active),98.2% (active)
Cc1occc1C(=S)Nc1ccc(Cl)c(C(=O)OCC(F)(F)F)c1,23%,92% (active),92.2% (active),21,93% (active),92.8% (active),26%,96% (active),90.8% (active),21,97% (active),88.5% (active),29%,99% (active),91.2% (active),27%,96% (active),86.8% (active)
CCC1=C(C)/C(=C/c2[nH]c(C(Br)Br)c(CC)c2C)N=C1C(Br)Br,-1%,98% (active),30.6%,-6,99% (active),45.1%,2%,99% (active),26%,-6,97% (active),75.2% (active),0%,93% (active),49.3%,0%,98% (active),45.6%
Cc1cc(=O)[nH]c2cc3oc4ccccc4c3cc12,30%,94% (active),95.2% (active),-5,39%,32.4%,11%,40%,17.6%,9,36%,68.1%,-13%,45%,81% (active),23%,80% (active),78.9% (active)
N#CC(C(=O)C(=O)Nc1ccc(Cl)c(Cl)c1)c1c(Cl)cccc1Cl (stereo not given),-1%,4%,25.9%,-2,-10%,3.15%,-1%,-1%,2.95%,4,-4%,43%,-1%,-1%,-3.2%,-2%,-5%,31.4%
Cc1cc(O)c(/C=N/c2nc(-c3cccc([N+](=O)[O-])c3)cs2)c(=O)o1,40%,99% (active),37.9%,42,100% (active),30%,52%,100% (active),51.2%,22,99% (active),31%,51%,100% (active),37.7%,54%,99% (active),63.6%
OC(CN1CCc2ccccc2C1)c1ccc2ccccc2c1 (stereo not given),23%,64%,86.5% (active),18,58%,50.5%,34%,86% (active),88.5% (active),26,58%,68.3%,36%,93% (active),94.6% (active),25%,82% (active),45.3%
O=C1CCCCCCC2=C1C(Sc1ccccc1)CC2 (stereo not given),-27%,34%,78.8% (active),-6,25%,52.4%,-16%,35%,75.2% (active),13,28%,45.6%,3%,69%,60.1%,-13%,80% (active),54.1%
Cc1cc2nc3[nH]c4c(Cl)cc(Cl)cc4c3nc2cc1C,26%,28%,-36.8%,14,10%,-28.6%,3%,3%,-7.3%,-10,5%,56.4%,-4%,8%,-70.8%,4%,19%,-20.6%
